“And” between values parts separate entries of the source, which are not always exact repeats. Identical values can stand only once. The panel holds about 83,000 compounds, 20% with a hit somewhere; the sample as a whole holds those more often.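 Interpretation: 100, growth as untreated; towards 0, rising growth inhibition; 0, no net growth; 0 to -100, cell death. Compounds scoring below 10 were considered active.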 Values without a mark were called inactive. The source made the active and inactive calls.

The assay relates to MDA-MB-468 breast. Put plainly: NCI-60 one-dose screen, 48 h (100 = growth as untreated, 0 = no growth, -100 = all killed). The settings on record: 10 µM unless noted.
On to `NCCOc1ncccc1/C=C1\C2C=CC=CC2C2C=CC(F)=CC12` (stereo unspecified), for which the growth was -7.18% (active).
As to `c1ccc2cc(Cn3cc[n+](Cc4ccc5ccccc5c4)c3)ccc2c1`, the growth was -23.7% (active).
The value for `S=C(S)N1CCCC1` was 111%.
For the compound `Cn1c(=O)c(S(=O)(=O)c2ccccc2)cc2ccc3c(cnn3-c3ccc(Cl)cc3)c21`, the growth is 72.3%.
The value for `O=C(CN1CCCCCC1)Nc1nc2ccc(NCc3ccc(Cl)cc3)cc2s1` was 85.2%; that for `CC(C)(C)[C@H](OCc1cn([C@H]2C[C@@H](O)[C@@H](CO)O2)c(=O)[nH]c1=O)c1ccc(C#Cc2ccccc2)cc1[N+](=O)[O-]` was 68.2%.
The value for `CCN(CC)CCCC(C)Nc1cnc(C(=O)Nc2cc(F)cc3cccnc23)cn1` (stereo unspecified) was 6.24% (active) and -66.3% (active); that for `COc1cc2cc3c(nc2cc1OC)CCN3Cc1ccc(NC(=O)Nc2ccc(F)cc2F)cc1` was 45.6%; that for `CCCCSC1=C(Cl)CN(c2ccc(Cl)cc2)C1=O` was 77.9%.
With `CCOC(=O)N1C/C(=C/c2ccc(Cl)cc2)C(=O)/C(=C/c2ccc(Cl)cc2)C1`, the growth is 33.1%.
The value for `N#Cc1cccc(CN2CCc3ncn(Cc4ccc(Cl)cc4)c(=O)c3C2)c1` was -21.8% (active).
The value for `Cc1cc2c(cc1C)[n+](Cc1ccc3ccccc3n1)cn2Cc1ccc2ccccc2n1` was -35.5% (active).
On to `COc1cccc(C2CC(=O)Nc3c2c(C)nn3-c2nc3ccccc3[nH]2)c1OC` (stereo unspecified), for which the growth is 71.5%.
The result for `Nc1nc2ncc(CNc3ccc(C(=O)N[C@@H](CCc4nn[nH]n4)C(=O)O)cc3)nc2c(=O)[nH]1` reads 93.9% and 98.6%; that for `COC1=CC(=O)OC(c2ccc(OC)cc2)C1` (stereo unspecified), 112%.
The value for `CCCCOC(=O)c1ccc(NC(=O)C(C)N2CCOCC2)cc1` (stereo unspecified) was 97%; that for `CCN1C(=O)N(CC)C2C1NN=c1s/c(=C3\C(=O)N(C(C)C)c4ccccc43)c(=O)n12` (stereo unspecified) was 16.5%.
The value for `CCN(CCO)CCNc1ccc(C)c2sc3cc(Cl)ccc3c(=O)c12` was -47.7% (active); that for `N=c1c2cc(-c3ccccc3)oc2ncn1/N=C/c1ccc(Cl)cc1` was 88.2%; that for `COc1ccc(S(=O)(=O)NCCNc2nccc(-c3c(-c4ccccc4)nc4sccn34)n2)cc1` was 36.7%.
For the compound `c1ccc2c3c([nH]c2c1)C(c1ccc(C2NCCc4c2[nH]c2ccccc42)cc1)NCC3` (stereo unspecified), the growth is -83.2% (active).
The result for `CNC(=O)c1cc(Oc2ccc3nc(NC(=O)Nc4ccc(C(F)(F)F)cc4)sc3c2)ccn1` reads 49.9%; that for `CCN(CC)Cc1cc(C=C2C(=O)NC(=S)NC2=O)cc(OC)c1O`, 108%.
The value for `N#Cc1ccc(N2Cc3cc(Cl)ccc3OC3=C2C(=O)N(Cc2ccc(F)cc2)C3=O)cc1` was -68.2% (active).
The result for `Nc1cccc(-c2nc3sccn3c2-c2ccnc(NCCCNS(=O)(=O)c3cccc4ccccc34)n2)c1` reads 18.2%; that for `Cc1c(C(=N)C(C#N)C#N)c(=N)oc2c1ccc1ccccc12`, 54.5%; that for `COC(=O)C1=C(C(=O)OC)C23C=C(C)C1C2=C(C)C1(CC1)[C@@](C)(O)C3=O` (stereo partly specified), -54.2% (active).
On to `CC1CCN(S(=O)(=O)c2ccc(S(=O)(=O)N3CCCC(c4nc5c(nnn5Cc5cccc(Cl)c5)c(=O)[nH]4)C3)cc2)CC1` (stereo unspecified), for which the growth is 27.7%.
Regarding `COc1ccc(/C(C)=C(\c2ccc(Cl)cc2)c2ccc(OCCN)cc2)cc1`, the growth is 67.2%.
The value for `Cc1c(NCC(=O)Nc2nc3ccccc3[nH]2)c(=O)n(-c2ccccc2)n1C` was 106%; that for `COc1ccc(-c2cc(/C=C/C(=O)c3ccc(N)cc3)[nH]n2)cc1OC` was -1.28% (active); that for `Cc1c(-c2csc(-n3nc(C(F)(F)F)cc3C(F)(F)F)n2)no[n+]1[O-]` was 81.2%.
Consider `CC(C)=CCC[C@](C)(O)[C@H]1CC[C@]2(C)[C@@H]1CC[C@@H]1[C@@]3(C)CC[C@H](OC(=O)CCC(=O)O)C(C)(C)[C@@H]3CC[C@]12C`, for which the growth was 30.5% [100 µM].
The value for `COc1ccc(-c2n[nH]nc2-c2csc3ccccc23)cc1OC` was 21.1%; that for `COc1cc2c(c(O)c1Br)C(=O)c1c(O)cc(C[C@H](C)O)cc1[C@H]2[C@H]1c2cc(C[C@H](C)O)cc(O)c2C(=O)c2c1cc(OC)c(Br)c2O` was -14.5% (active).
The value for `C#Cc1cccc(Nc2ncnc3cc(NC(=O)CCl)ccc23)c1` was -60.8% (active).

For the origin of these results see PubChem BioAssay (NCI).
